Bioassay records (PubChem BioAssay)
G9a inh: G9a (human) methyltransferase inhibition. AID 504332. Q96KQ7. G9a H3K9 monomethylation, AlphaScreen, 2 h. Potency, µM (series often up to 102 µM), most hits filed as inhibitors. 8.8% of 350,000 active; also: nearly all actives have a fitted effect of over 75% in size
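Readings reflect AlphaScreen signal from monomethyl-H3K9 antibody detection. HMT at 20 nM; substrate b-H3K9 500 nM; cofactor SAM 20 uM; 2 h RT reaction; compounds tested as titrations in qHTS with 15 min preincubation.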
JMJD2A Tudor inh: inhibitors of human JMJD2A Tudor domain | AID 504339 | Potency, µM (highest dose often 114 µM), usual class: inhibitors | 4.4% of 390,000 active | O75164 | AlphaScreen JMJD2A-Tudor / H3K4me3 peptide binding; also: nearly all actives have a fitted effect of over 50% in size
BAZ2B inh: blocks human BAZ2B | Q9UIF8 | AlphaScreen BAZ2B-H3K14Ac peptide displacement | Potency, µM (titrated, usually from 114 µM), most hits filed as inhibitors | 4.4% of 360,000 active | AID 504333; also: nearly all actives have a fitted effect of over 60% in size
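BAZ2B (50 nM) with biotin-H3(5-23)K14Ac peptide (50 nM) in PBS pH 7.4, 0.01% Tween-20, preformed 30 min, then compound 30 min at room temperature; top concentration 110uM. AlphaScreen streptavidin donor/nickel chelate acceptor beads (10 ug/mL final), 20 min dark, signal read.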
HP1b binding inh: HP1-beta chromodomain-methylated histone interaction inhibition; P83916; AlphaScreen HP1-beta / biotin-H3K9me3 peptide binding; Potency, µM (titrated, usually from 114 µM), hits mostly inhibitors; 0.56% of 390,000 active; also: nearly all actives have a fitted effect of over 70% in size
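AlphaScreen: HP1-beta (50 nM) preformed 30 min with biotin-H3(1-18)K9me3 peptide (50 nM) in PBS pH 7.4, 0.01% Tween-20. Compound added for 30 min at RT, then streptavidin donor/nickel chelate acceptor beads (10 ug/mL) for 30 min.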
Sfp PPTase inh: inhibitors of Bacillus subtilis Sfp phosphopantetheinyl transferase | Biochemical Sfp PPTase activity, qHTS | Potency, µM, actives largely listed as inhibitors | 3.5% of 310,000 active;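 also: the enzyme is Sfp with the accession as filed and its product quenches rhodamine fluorescence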
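Sfp 15 nM + cpd, 15 min RT; start w/ rhodamine-CoA 5 uM, BHQ-2-YbbR 12.5 uM (final); 50 mM Hepes pH 7.6, 10 mM MgCl2, 0.01% NP-40, 0.01% BSA; read 525/598 nm at 0 and 30 min.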
PLK1 PBD inh: inhibitors of human PLK1 polo-box domain binding | P53350 | Plk1 PBD binding of FITC phosphopeptide, fluorescence polarization | Potency, µM, usual class: inhibitors | 2.8% of 360,000 active | AID 720504; also: series mostly up to about 57 µM; nearly all actives have a fitted effect of over 65% in size
Hits are given with their value; n = inactive; u = inconclusive; x = no result shown; [ ] = dose if it differs, or a comment. Sampled rows, rich in hits. Any-hit rate of the full collection: about 12%. Calls follow the shape of the dose curve; as a rule, active = well fitted curve in the direction sought with a large enough effect; inconclusive = small, poorly fitted or top-dose-only effect, or another doubt; inactive = no such curve, though single readings can be large; an effect the other way counts as inactive or inconclusive.

SMILES	G9a inh	JMJD2A Tudor inh	BAZ2B inh	HP1b binding inh	Sfp PPTase inh	PLK1 PBD inh
CCCCc1ccc(NC(=O)c2cc3c(=O)n4ccccc4nc3n2C)cc1	n	n	n	n	x	x
CCCCCCCCCCOC(=O)C[N+](C)(C)C/C=C(/C)Cl	n	n	n	n	n	29.9µM
N#Cc1cc2nc(O)c(O)nc2cc1[N+](=O)[O-]	n	79.4µM	n	n	n	n
COc1cc(OC)cc(C(=O)Nc2nnc(-c3cccnc3)o2)c1	n	n	56µM	n	n	n
COc1ccc(OCc2n[nH]c(=S)o2)cc1	u	u	n	n	n	u
O=C(O)c1ccc2c(c1)C(=O)N([C@]1(C(=O)O)CC1c1ccccc1)C2=O (some centres undefined)	n[12.7 µM]	u	n	x	n	x
Cc1c(OCC(=O)NCCCN2CCOCC2)ccc2c1oc(=O)c1ccccc12	n	n	n	n	n	n
Cc1oc(-c2ccc(Cl)cc2)nc1CN1CCC(C(=O)NCC2CCCO2)CC1 (centres undefined)	n	n	n	n	n	n
Cc1sc(NC(=O)c2cccs2)nc1-c1ccccc1	n	n	n	n	n	n
Cn1sccc1=O	1.78µM	n	n	n	x	15µM
O=c1nc(-c2ccccc2)c2ccccc2[nH]1	n	n	n	n	n	n
COc1ccc(CN(C)C[C@H]2OCCCC[C@@H](C)Oc3ccc(NC(=O)c4ccccc4)cc3C(=O)N([C@H](C)CO)C[C@@H]2C)cc1	x	x	x	x	x	n
CCCCC(=O)Nc1ccc(C(=O)NNC(=O)c2cccs2)cc1	n	n	n	n	n	n
Cc1ccc[n+](-c2[nH]c(=O)sc2/C=N/N=C(\[O-])c2cccnc2)c1	u	n	n	n	n	n
Cc1ccccc1CNC(=O)CC1C(=O)NCCN1CC1CCCCC1 (centres undefined)	u	n	n	n	n	n
CCc1ccc(NC(=O)Nc2cc(C(=O)NCC3CCCO3)ccc2N2CC3CC(C2)c2cccc(=O)n2C3)cc1 (centres undefined)	u	u	n	n	n	u
COc1ccc2c(c1)Cc1sc(NC(=O)c3ccco3)nc1-2	56µM	n	n	n	n	u
CCN(CCCNC(=O)c1ccc(Sc2ccc(F)cc2)c(NC(C)=O)c1)c1ccccc1	u	56µM	u	n	x	x
COC(=O)c1ccc(Nc2ncnc3c2cnn3C)cc1	n	n	n	n	x	x
O=C(N/N=C/c1c(O)ccc2ccccc12)C(=O)N1CCCC1	x	x	x	x	x	n
Cc1cc(OCc2ccc(C(=O)n3cccn3)o2)ccc1Cl	n	n	n	n	n	24µM
CCn1nc(C(=O)OCC(=O)NCC(C)C)c2ccccc2c1=O	n	n	n	n	n	n
CCOC(=O)C1=C(C)N=c2s/c(=C/c3ccco3)c(=O)n2C1c1cccc(OC)c1 (centres undefined)	15.8µM	u	10µM	u	39.8µM	n
Cc1ccc(C)c(Nc2nn3c(=O)c4ccc(C(=O)NCc5ccccc5)cc4nc3s2)c1	n	n	n	n	x	x
Fc1cc(F)c(F)c(SCCc2ccncc2)c1F	u	28µM	n	u	u	u
SMILES	G9a inh	JMJD2A Tudor inh	BAZ2B inh	HP1b binding inh	Sfp PPTase inh	PLK1 PBD inh
Cc1ccc(N(CC(=O)NCCSc2ccccn2)S(C)(=O)=O)cc1	28µM	n	n	n	n	u
COc1cc2c(C#N)c(N3CCc4ccccc4C3)nc(N)c2c(N)n1	n[12.7 µM]	4.47µM	u	n	35.5µM	n
O=c1[nH]c(-c2ccccc2)c(-c2ccccc2)nc1[N+](=O)[O-]	50µM	n	n	n	n	n
CCOC(=O)c1ccc(NS(=O)(=O)c2cc(-c3onc(C)c3C)ccc2C)cc1	n	n	n	n	x	x
C=CCN1C(=CCO)[C@H]2C[C@H]3[C@@H]1CC[C@@]31c3ccccc3N3C=C4[C@@H]5N(/C=C/2[C@H]31)c1ccccc1[C@]51CC[C@H]2[C@H]1C[C@@H]4/C(=C/CO)N2CC=C	n[21.5 µM]	x	x	x	n	x
CCOC(=O)c1[nH]c(C)c(C(=O)N2CCN(c3ccc(F)cc3)CC2)c1C	u	n	n	n	n	n
CC(=O)OC(C(=O)N1CCN(c2ccc(F)cc2)CC1)c1ccccc1 (centres undefined)	n	n	n	n	n	n
COc1ccc(CC(=O)NNc2ncnc3c2cnn3C)cc1	25µM	n	79µM	n	n	n
COc1ccc(N2CCN(C(=O)CN(Cc3ccc(Cl)cc3)S(C)(=O)=O)CC2)cc1	79µM	u	u	n	n	n
Cc1cc(N)ccc1-n1c(C)ccc1C	14µM	u	n	n	n	n
COc1ccc(/C=N/N2CCN(Cc3ccccc3)CC2)cc1	n	u	u	u	n	n
Cc1ccc(S(=O)(=O)Nc2cccc(C(=O)N3CCN(c4ccccc4O)CC3)c2)cc1F	50.1µM	n	n	n	x	n
COc1cc(C=NNC(=O)c2ccc(NS(=O)(=O)c3cccs3)cc2)cc(Br)c1O	x	n	x	n	x	n
CN1CCC(=O)N(CCOc2ccccc2)CC1	28µM	u	u	n	n	n
CC(NS(C)(=O)=O)C(c1cccs1)N1CCN(Cc2ccccc2)CC1 (centres undefined)	n	n	n	n	n	n
CC1CCN(CCCCOc2ccccc2Br)CC1	10µM	16µM	u	n	50µM	n
CN(c1ccc(Cl)cc1)c1cc(=O)n(C)c2ccccc12	n	n	n	n	n	n
Nc1ncnc2oc(-c3ccco3)c(-c3ccco3)c12	5.6µM	56µM	56µM	n	20µM	u
CCCCc1nc2ccccc2c(N)c1CCC (tested in a mixture with another compound)	n	n	n	n	n	n
CCNC(=S)NS(=O)(=O)c1ccc(C)cc1	31.6µM	n	n	n	u	n
COc1cc(CNCc2ccccn2)ccc1OCC(=O)NC1CCCCC1	u	u	56.2µM	n	u	n
Cc1sc2ncn(CC(=O)NCc3ccco3)c(=O)c2c1-c1ccc(F)cc1	u	n	u	n	18µM	n
Cc1ccc(NC(=O)C(=O)NCc2ccco2)cc1	n	n	n	n	x	x
